Data taken from the supplement of paper PMC11738630.

System: Salmonella enterica serovar Typhimurium 14028s
Test: approximate change in surviving CFU after surface colonization relative to water-only control (log10 CFU/mL change); higher = more surviving bacteria (less inhibition of surface colonization)
Conditions: not stated (Biolog proprietary concentration), surface: plastic 96-well plate, 20-24 h at 25 °C

Q: Which “approximate change in surviving CFU (log10)” value (shortened to “approximate change … (log10)”) (Biolog plate: PM2, Biolog well: F9) does the source give for `C/C=C/C=C/C(=O)O` [Sorbic Acid] here?
A: -2.68

Q: How did the “approximate change … (log10)” value (Biolog plate: PM2, Biolog well: G8) turn out when `O=C(O)[C@@H]1C[C@@H](O)CN1` [Hydroxy-L-Proline] was run?
A: 0.622

Q: Which “approximate change … (log10)” value (Biolog plate: PM2, Biolog well: H9) does the source give for `O=C(CO)CO` [Dihydroxy Acetone] here?
A: -4.4

Q: `NC(=O)NC(N)=O` [Biuret] was tested. Which “approximate change … (log10)” value (Biolog plate: PM3, Biolog well: A6) did it give?
A: -0.258

Q: `N[C@@H](CS)C(=O)O` [L-Cysteine] was tested. Which “approximate change … (log10)” value (Biolog plate: PM3, Biolog well: A11) did it give?
A: 0.88

Q: For `N[C@@H](Cc1c[nH]c2ccccc12)C(=O)O` [L-Tryptophan], which “approximate change … (log10)” value (Biolog plate: PM3, Biolog well: B12) is on record?
A: -1.05

Q: How did the “approximate change … (log10)” value (Biolog plate: PM3, Biolog well: D5) turn out when `CN` [Methylamine] was run?
A: -1.05

Q: How did the “approximate change … (log10)” value (Biolog plate: PM3, Biolog well: D6) turn out when `CCCCCN` [N-Amylamine] was run?
A: -0.708

Q: How did the “approximate change … (log10)” value (Biolog plate: PM3, Biolog well: F2) turn out when `Nc1[nH]cnc2ncnc1-2` [Adenine] was run?
A: -0.515

Q: For `Nc1cc[nH]c(=O)n1` [Cytosine], which “approximate change … (log10)” value (Biolog plate: PM3, Biolog well: F5) is on record?
A: 1.14

Q: How did the “approximate change … (log10)” value (Biolog plate: PM3, Biolog well: F7) turn out when `Nc1nc2c(ncn2[C@@H]2O[C@H](CO)[C@@H](O)[C@H]2O)c(=O)[nH]1` [Guanosine] was run?
A: -0.172

Q: How did the “approximate change … (log10)” value (Biolog plate: PM3, Biolog well: G1) turn out when `O=c1[nH]c(=O)c2nc[nH]c2[nH]1` [Xanthine] was run?
A: 0.408

Q: `NC(=O)NC1NC(=O)NC1=O` (stereo unspecified) [Allantoin] was tested. Which “approximate change … (log10)” value (Biolog plate: PM3, Biolog well: G5) did it give?
A: 0.258

Q: Which “approximate change … (log10)” value (Biolog plate: PM3, Biolog well: H9) does the source give for `NCC(=O)N[C@@H](CCC(N)=O)C(=O)O` here?
A: 0.129

Q: With `OC[C@H]1OC(O)[C@@H](O)[C@@H](O)[C@@H]1O` (stereo partly drawn) [D-Mannose] as the compound, how does the “approximate change … (log10)” value (Biolog plate: PM1, Biolog well: A11) read?
A: 1.93

Q: Which “approximate change … (log10)” value (Biolog plate: PM1, Biolog well: B7) does the source give for `O=P(O)(O)OC[C@H](O)CO` (racemic) [D,L-a-Glycerol-Phosphate] here?
A: 1.31

Q: For `O[C@@H]1[C@H](O)[C@H](O)CO[C@H]1O` [D-Ribose], which “approximate change … (log10)” value (Biolog plate: PM1, Biolog well: C4) is on record?
A: 0.172

Q: For `CC(O)CO` (stereo unspecified) [1,2-Propanediol], which “approximate change … (log10)” value (Biolog plate: PM1, Biolog well: D4) is on record?
A: -0.3

Q: For `CCC(=O)C(=O)O` [a-Keto-Butyric Acid], which “approximate change … (log10)” value (Biolog plate: PM1, Biolog well: D7) is on record?
A: 0.172

Q: `O=C(O)C(O)C(O)C(=O)O` (stereo unspecified) [m-Tartaric Acid] was tested. Which “approximate change … (log10)” value (Biolog plate: PM1, Biolog well: E2) did it give?
A: 1.04

Q: With `O=C(O)[C@@H](O)[C@H](O)[C@H](O)[C@@H](O)C(=O)O` [Mucic Acid] as the compound, how does the “approximate change … (log10)” value (Biolog plate: PM1, Biolog well: F8) read?
A: 1.38

Q: How did the “approximate change … (log10)” value (Biolog plate: PM1, Biolog well: F11) turn out when `OCC1OC(OC2C(CO)OC(O)C(O)C2O)C(O)C(O)C1O` [D-Cellobiose] was run?
A: 1.2

Q: For `NCC(=O)N[C@@H](CCC(=O)O)C(=O)O` [Glycyl-L-Glutamic Acid], which “approximate change … (log10)” value (Biolog plate: PM1, Biolog well: G1) is on record?
A: 1.22

Q: `COC(=O)CCC(=O)O` [Mono Methyl Succinate] was tested. Which “approximate change … (log10)” value (Biolog plate: PM1, Biolog well: G9) did it give?
A: -1.74

Q: How did the “approximate change … (log10)” value (Biolog plate: PM1, Biolog well: H2) turn out when `O=C(O)Cc1ccc(O)cc1` [p-Hydroxy Phenyl Acetic Acid] was run?
A: -2.12

Q: Which “approximate change … (log10)” value (Biolog plate: PM1, Biolog well: H6) does the source give for `O=C[C@H](O)[C@H](O)[C@@H](O)CO` [L-Lyxose] here?
A: -0.987

Q: How did the “approximate change … (log10)” value (Biolog plate: PM1, Biolog well: H12) turn out when `NCCO` [2-Aminoethanol] was run?
A: 0.365

Q: `OC[C@H]1OC(O[C@H]2[C@H](O)[C@@H](O)C(O[C@H]3[C@H](O)[C@@H](O)[C@@H](O)O[C@@H]3CO)O[C@@H]2CO)[C@H](O)[C@@H](O)[C@@H]1O` (stereo partly specified) [Dextrin] was tested. Which “approximate change … (log10)” value (Biolog plate: PM2, Biolog well: A6) did it give?
A: 0.665

Q: `CC(=O)N[C@H]1[C@H]([C@H](O)[C@H](O)CO)OC(O)(C(=O)O)C[C@@H]1O` (stereo partly specified) [N-Acetyl-Neuraminic Acid] was tested. Which “approximate change … (log10)” value (Biolog plate: PM2, Biolog well: B2) did it give?
A: 1.09

Q: With `OC[C@@H](O)C(O)[C@H](O)CO` [D-Arabitol] as the compound, how does the “approximate change … (log10)” value (Biolog plate: PM2, Biolog well: B6) read?
A: 1.37

Q: `CO[C@H]1O[C@H](CO)[C@@H](O)[C@H](O)[C@@H]1O` [a-Methyl-D-Mannoside] was tested. Which “approximate change … (log10)” value (Biolog plate: PM2, Biolog well: C10) did it give?
A: 0.0215

Q: For `OCc1ccccc1O[C@@H]1O[C@H](CO)[C@@H](O)[C@H](O)[C@H]1O` [Salicin], which “approximate change … (log10)” value (Biolog plate: PM2, Biolog well: D2) is on record?
A: 0.0215

Q: Which “approximate change … (log10)” value (Biolog plate: PM2, Biolog well: E8) does the source give for `C[C@@H](O)CC(=O)O` [b-Hydroxy Butyric Acid] here?
A: -0.215

Q: With `C=C(CC(=O)O)C(=O)O` [Itaconic Acid] as the compound, how does the “approximate change … (log10)” value (Biolog plate: PM2, Biolog well: E11) read?
A: -3.95

Q: Which “approximate change … (log10)” value (Biolog plate: PM2, Biolog well: F3) does the source give for `O=C(O)[C@H](O)[C@@H](O)[C@H](O)[C@H](O)CO[C@H]1O[C@H](CO)[C@H](O)[C@H](O)[C@H]1O` [Melibionic Acid] here?
A: 0.3

Q: How did the “approximate change … (log10)” value (Biolog plate: PM2, Biolog well: F6) turn out when `O=C(O)[C@]1(O)C[C@@H](O)[C@@H](O)[C@H](O)C1` [Quinic Acid] was run?
A: 1.09

Q: `C[N+](C)(C)CC(O)CC(=O)[O-]` (racemic) [D,L-Carnitine] was tested. Which “approximate change … (log10)” value (Biolog plate: PM2, Biolog well: H5) did it give?
A: 0.365

Q: Which “approximate change … (log10)” value (Biolog plate: PM2, Biolog well: H7) does the source give for `NCC(O)c1ccc(O)cc1` (racemic) [D,L-Octopamine] here?
A: 0.987

Q: `O=[N+]([O-])O` [Nitrate] was tested. Which “approximate change … (log10)” value (Biolog plate: PM3, Biolog well: A4) did it give?
A: 0.665

Q: Which “approximate change … (log10)” value (Biolog plate: PM3, Biolog well: A5) does the source give for `NC(N)=O` here?
A: 0.429

Q: For `NCCCC[C@@H](N)C(=O)O` [D-Lysine], which “approximate change … (log10)” value (Biolog plate: PM3, Biolog well: C7) is on record?
A: -0.107

Q: With `CC(C)[C@@H](N)C(=O)O` [D-Valine] as the compound, how does the “approximate change … (log10)” value (Biolog plate: PM3, Biolog well: C9) read?
A: -0.172

Q: Which “approximate change … (log10)” value (Biolog plate: PM3, Biolog well: C10) does the source give for `NC(=O)NCCC[C@H](N)C(=O)O` [L-Citrulline] here?
A: 0.665

Q: For `NCCc1ccccc1` [B-Phenylethyl-amine], which “approximate change … (log10)” value (Biolog plate: PM3, Biolog well: E2) is on record?
A: -0.129

Q: How did the “approximate change … (log10)” value (Biolog plate: PM3, Biolog well: E7) turn out when `CC(O)C(N)=O` (racemic) [D,L-Lactamide] was run?
A: -1.78

Q: With `CCC(N)C(=O)O` (racemic) [D,L-a-Amino-N-Butyric Acid] as the compound, how does the “approximate change … (log10)” value (Biolog plate: PM3, Biolog well: G7) read?
A: -0.644

Q: Which “approximate change … (log10)” value (Biolog plate: PM3, Biolog well: H5) does the source give for `C[C@H](N)C(=O)N[C@@H](Cc1cnc[nH]1)C(=O)O` here?
A: -0.258

Q: How did the “approximate change … (log10)” value (Biolog plate: PM3, Biolog well: D1) turn out when `CC(=O)N[C@@H](CCC(=O)O)C(=O)O` [N-Acetyl-L-Glutamic Acid] was run?
A: 0.751

Q: Which results are given for `CC(=O)N[C@H]1C(O)O[C@H](CO)[C@H](O)[C@@H]1O` (stereo partly drawn) [N-Acetyl-D-Galactosamine]?
A: approximate change in surviving CFU (log10) (Biolog plate: PM2, Biolog well: B1): 0.622; approximate change in surviving CFU (log10) (Biolog plate: PM3, Biolog well: E12): -0.129

Q: Which results are given for `O=C1CC[C@@H](C(=O)O)N1` [L-Pyroglutamic Acid]?
A: approximate change in surviving CFU (log10) (Biolog plate: PM2, Biolog well: H3): -0.0858; approximate change in surviving CFU (log10) (Biolog plate: PM3, Biolog well: D3): -0.258

Q: What does the source list for `NC(=O)CC[C@H](N)C(=O)O` [L-Glutamine]?
A: approximate change in surviving CFU (log10) (Biolog plate: PM1, Biolog well: E1): 0.322; approximate change in surviving CFU (log10) (Biolog plate: PM3, Biolog well: B1): -0.0429

Q: Which “approximate change … (log10)” value (Biolog plate: PM2, Biolog well: G12) does the source give for `CSCC[C@H](N)C(=O)O` [L-Methionine] here?
A: 0.365

Q: And the “approximate change … (log10)” value (Biolog plate: PM3, Biolog well: B7)?
A: -0.88
